Data as given in PubChem BioAssay (NCI).
This is part of a sample that, as a whole, favours compounds with a hit. Of some 83,000 tested, about 20% had one in any assay.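 Note: values are percent growth. 100 is the growth of untreated cells, values between 100 and 0 indicate rising inhibition; between -100 and 0 indicates cell death.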 The source made the active and inactive calls. The calls were made as follows: active = growth percent below 10; inactive = the rest.

Columns and labels:
Test in all cases: NCI-60 one-dose screen, 48 h (100 = growth as untreated, 0 = no growth, -100 = all killed)
Conditions in all cases: 10 µM unless noted
SK-MEL-2 melanoma = tested on: SK-MEL-2 melanoma
EKVX NSCLC = tested on: EKVX NSCLC
SN12C renal = tested on: SN12C renal
UO-31 renal = tested on: UO-31 renal
TK-10 renal = tested on: TK-10 renal
ACHN renal = tested on: ACHN renal
CAKI-1 renal = tested on: CAKI-1 renal
CCRF-CEM leukemia = tested on: CCRF-CEM leukemia
MOLT-4 leukemia = tested on: MOLT-4 leukemia
SR leukemia = tested on: SR leukemia
RPMI-8226 leukemia = tested on: RPMI-8226 leukemia
OVCAR-8 ovarian = tested on: OVCAR-8 ovarian
OVCAR-5 ovarian = tested on: OVCAR-5 ovarian
OVCAR-4 ovarian = tested on: OVCAR-4 ovarian
SK-OV-3 ovarian = tested on: SK-OV-3 ovarian
IGROV1 ovarian = tested on: IGROV1 ovarian
OVCAR-3 ovarian = tested on: OVCAR-3 ovarian
HS 578T breast = tested on: HS 578T breast
NCI/ADR-RES ovarian = tested on: NCI/ADR-RES ovarian
A498 renal = tested on: A498 renal

Measured: growth

Cc1ccc2nc(-c3ccc(N=Cc4ccccc4O)cc3)sc2c1
inactive: SK-MEL-2 melanoma 101% | EKVX NSCLC 90.3% | SN12C renal 90.4% | UO-31 renal 60% | TK-10 renal 139% | ACHN renal 90.6% | CAKI-1 renal 67.7% | CCRF-CEM leukemia 77.4% | MOLT-4 leukemia 82.3% | SR leukemia 88.8% | RPMI-8226 leukemia 70.8% | OVCAR-8 ovarian 87.5% | OVCAR-5 ovarian 92.2% | OVCAR-4 ovarian 78.6% | SK-OV-3 ovarian 115% | IGROV1 ovarian 64% | OVCAR-3 ovarian 84.8% | HS 578T breast 102% | NCI/ADR-RES ovarian 77.7%

Cc1cc(CC(=O)NCCO)n(CCO)c(=O)c1
inactive: SK-MEL-2 melanoma 109% | EKVX NSCLC 93.7% | SN12C renal 103% | UO-31 renal 94.4% | TK-10 renal 94.1% | ACHN renal 106% | CAKI-1 renal 101% | A498 renal 89.4% | OVCAR-8 ovarian 103% | OVCAR-5 ovarian 106% | OVCAR-4 ovarian 108% | SK-OV-3 ovarian 104% | IGROV1 ovarian 108% | OVCAR-3 ovarian 106% | HS 578T breast 101% | NCI/ADR-RES ovarian 106%

Cn1c(=O)c2[nH]c(CCCCC(=O)O)nc2n(C)c1=O
inactive: SK-MEL-2 melanoma 111% | EKVX NSCLC 131% | SN12C renal 104% | UO-31 renal 105% | TK-10 renal 98.4% | ACHN renal 103% | CAKI-1 renal 106% | CCRF-CEM leukemia 75.6% | MOLT-4 leukemia 102% | SR leukemia 112% | RPMI-8226 leukemia 91.2% | OVCAR-8 ovarian 101% | OVCAR-5 ovarian 112% | OVCAR-4 ovarian 124% | SK-OV-3 ovarian 113% | IGROV1 ovarian 110% | OVCAR-3 ovarian 113% | NCI/ADR-RES ovarian 108%

CC(=O)N=c1ccc2nc3c(cc(N)c4ccccc43)oc-2c1
inactive: TK-10 renal 47.6% | ACHN renal 32.5% | SK-OV-3 ovarian 80.1%
active: SK-MEL-2 melanoma -42.4% | EKVX NSCLC 2.37% | SN12C renal -72.8% | UO-31 renal -43.9% | CAKI-1 renal -23.1% | CCRF-CEM leukemia -11.5% | MOLT-4 leukemia -37.2% | RPMI-8226 leukemia -19.9% | OVCAR-8 ovarian -22.1% | OVCAR-5 ovarian -73.5% | OVCAR-4 ovarian -89.8% | IGROV1 ovarian -81.7% | OVCAR-3 ovarian -82.8% | HS 578T breast -27.7% | NCI/ADR-RES ovarian -6.88%

NNC(=O)N/N=C1\C(=O)N(c2nccs2)C(=O)C(=O)C1c1nc2ccccc2s1 (centres undefined)
inactive: SK-MEL-2 melanoma 98.4% | EKVX NSCLC 84.8% | SN12C renal 96% | UO-31 renal 75.5% | TK-10 renal 114% | ACHN renal 109% | CAKI-1 renal 96.7% | OVCAR-8 ovarian 95% | OVCAR-5 ovarian 102% | OVCAR-4 ovarian 105% | SK-OV-3 ovarian 103% | IGROV1 ovarian 93.2% | OVCAR-3 ovarian 102% | HS 578T breast 96.2% | NCI/ADR-RES ovarian 103%

O=C1CSc2ccccc2N1
inactive: SK-MEL-2 melanoma 103% | EKVX NSCLC 97% | SN12C renal 100% | UO-31 renal 69.2% | TK-10 renal 105% | ACHN renal 110% | A498 renal 97.2% | CCRF-CEM leukemia 96.6% | MOLT-4 leukemia 114% | SR leukemia 105% | RPMI-8226 leukemia 95.2% | OVCAR-8 ovarian 94.9% | OVCAR-5 ovarian 116% | OVCAR-4 ovarian 98.9% | SK-OV-3 ovarian 112% | IGROV1 ovarian 105% | OVCAR-3 ovarian 115% | NCI/ADR-RES ovarian 98.8%

Cc1ccc([N+](=O)[O-])c(C)n1
inactive: SK-MEL-2 melanoma 120% | EKVX NSCLC 97.2% | SN12C renal 106% | UO-31 renal 74.1% | TK-10 renal 117% | ACHN renal 91.5% | A498 renal 79.8% | CCRF-CEM leukemia 96.4% | MOLT-4 leukemia 115% | SR leukemia 106% | RPMI-8226 leukemia 99.4% | OVCAR-8 ovarian 98.4% | OVCAR-5 ovarian 83.5% | OVCAR-4 ovarian 99.1% | SK-OV-3 ovarian 106% | IGROV1 ovarian 95% | OVCAR-3 ovarian 107% | NCI/ADR-RES ovarian 115%

Nc1ncc([N+](=O)[O-])cn1
inactive: SK-MEL-2 melanoma 93.1% | EKVX NSCLC 105% | SN12C renal 101% | UO-31 renal 90% | TK-10 renal 94.5% | ACHN renal 109% | A498 renal 87.8% | CCRF-CEM leukemia 98.4% | MOLT-4 leukemia 105% | SR leukemia 104% | RPMI-8226 leukemia 98.6% | OVCAR-8 ovarian 95.8% | OVCAR-5 ovarian 102% | OVCAR-4 ovarian 106% | SK-OV-3 ovarian 106% | IGROV1 ovarian 109% | OVCAR-3 ovarian 104% | HS 578T breast 101% | NCI/ADR-RES ovarian 105%

COc1c(CNC(=O)CCl)cc2[nH]c(C)cc2c1CNC(=O)CCl
inactive: SK-MEL-2 melanoma 54.9% | EKVX NSCLC 65.1% | SN12C renal 53.7% | UO-31 renal 60.7% | TK-10 renal 74.1% | ACHN renal 37.3% | A498 renal 84.4% | CCRF-CEM leukemia 25.6% | MOLT-4 leukemia 51% | SR leukemia 34.9% | RPMI-8226 leukemia 58.5% | OVCAR-8 ovarian 53% | OVCAR-5 ovarian 96.7% | OVCAR-4 ovarian 45.3% | SK-OV-3 ovarian 70.3% | IGROV1 ovarian 33.8% | OVCAR-3 ovarian 30.9% | NCI/ADR-RES ovarian 118%
